Test results taken from PubChem BioAssay (NCATS).
This is one part of the list. Inconclusive results are not listed. Values without a mark were called inactive. Calls of active or inactive are those of the source. Calls follow the shape of the full dose curve.

Molecular target: Furin (Homo sapiens) (UniProt P09958)
Test: Selectivity profile for inhibitors of NSP2Pro chikungunya virus (CHIKV): Human furin counterscreen (AID 1964102)
Settings: Recombinant human furin enzymatic counterscreen, fluorogenic substrate; series mostly up to 50.6 µM; activity change, negative = inhibition: at the top concentration
Excerpt: PI: Natalia J. Martinez Ph.D.
National Center for Advancing Translational Sciences (NCATS),
National Institute of Health (NIH), Rockville, Maryland
Chikungunya virus (CHIKV) is a mosquito-borne RNA virus that has emerged as one of the most important global arboviral threats in the last decade. Although the first CHIKV vaccine has recently been FDA approved for use in healthy adults at increased risk, to date, there are no available antiviral drugs for CHIKV infection. CHIKV nsP2 protease plays a crucial role in the processing of the viral polypeptide precursor to release enzymes required for viral replication, thus making it a promising drug target for antiviral discovery. Here, we established a high-throughput pipeline to identify small molecule inhibitors of nsP2 proteolytic activity. The pipeline is composed of a suite of 1,536-well in vitro assays to support quantitative high-throughput (qHTS) screening campaigns. Specifically, we developed a fluorescence resonance energy transfer (FRET)-based assay using a fluorogenic peptide substrate encompassing an endogenous cleavage site and purified recombinant protease domain (nsP2pro). Using this assay, we interrogated ~37,000 small molecules, including those in drug repurposing libraries as well as chemically diverse and medicinal chemistry-friendly compounds. Hits were selected for follow-up validation against full-length nsP2 and an additional peptide. FRET-based 1,536-well assays for papain, hepatitis C virus NS3-4A, and human furin proteases were implemented to characterize compound selectivity. […] Novel compounds were identified to be potential nsP2 inhibitors and molecular docking analyses were performed to explain the binding mode of selected hits. In vitro antiviral activity was evaluated for a subset of compounds using a high-throughput CHIKV infection assay. To our knowledge, the pipeline presented here is unprecedented for CHIKV antiviral discovery research.
PROTOCOL TABLE (as described by Inglese J, Shamu CE and Guy RK. 2007)
SEQUENCE No. (e.g., 1, 2, 3, etc.); […] (e.g., Cells, Incubation, Reagent, etc.); VALUE; DESCRIPTION.
1; Enzyme; 2 uL; 1,536-well solid-bottom, black plate (Greiner Bio One).
2; Compounds; 20 nL; Echo 655 acoustic dispenser (Beckman Coulter).
3; Incubation; 15 min; room temperature in the dark.
4: Reagent; 2 uL; pERTKR-AMC.
5; Detection; Fluorescence; time 0, Viewlux microplate reader (PerkinElmer) 355 nm excitation, 460 nm emission
6; Incubation; 15 min; room temperature
7; Detection; Fluorescence; time 15; ViewLux microplate reader (PerkinElmer), 355 nm excitation, 460 nm emission.
NOTES (numbers refer to sequence numbers above).
1. Two micro-liter of furin enzyme solution (40 nM final concentration) in assay buffer (20 mM Tris-HCl pH 8.0, 150 mM NaCl, with 0.01% Tween 20) were dispensed into a 1,536-well solid-bottom black plate (Greiner Bio One) using the Kalypsys Pintool Station.
2. Twenty nano-liter of compounds, positive control Aprotinin (50 uM final concentration), or neutral control DMSO were transferred to the assay plates. Compounds in counterscreen assays were tested at 11 concentrations, 1:3 dilution points from 25 uM to 0.42 nM.
3. The assay plates were incubated in the dark for 15 min.
4. After incubation, 2 uL of 0.625 uM pERTKR-AMC substrate in assay buffer for the Furin assay was added using the Kalypsys Pintool Station.
5-7. Plates were immediately read at time 0 then covered with stainless steel gasket lids and incubated for 15 min at room temperature in the dark. Fluorescence intensity in the assay plates were again read after incubation using the ViewLux imager equipped with AMC fluorescence optics. The change in fluorescence intensity over the 15-min reaction period was normalized against DMSO and inhibitor controls as described below.
Inglese J, Shamu CE and Guy RK, Reporting data from high throughput screening of small molecule libraries, Nature Chemical Biology, 2007, 3(8): 438-441. doi.org/10.1038/nchembio0807-438.
% is scaled to controls: 0 for no effect and ±100 for the full control effect; potency is read from the fitted curve at half-maximal effect.

Sequence of Furin (Homo sapiens) (P09958 whole entry, looked up): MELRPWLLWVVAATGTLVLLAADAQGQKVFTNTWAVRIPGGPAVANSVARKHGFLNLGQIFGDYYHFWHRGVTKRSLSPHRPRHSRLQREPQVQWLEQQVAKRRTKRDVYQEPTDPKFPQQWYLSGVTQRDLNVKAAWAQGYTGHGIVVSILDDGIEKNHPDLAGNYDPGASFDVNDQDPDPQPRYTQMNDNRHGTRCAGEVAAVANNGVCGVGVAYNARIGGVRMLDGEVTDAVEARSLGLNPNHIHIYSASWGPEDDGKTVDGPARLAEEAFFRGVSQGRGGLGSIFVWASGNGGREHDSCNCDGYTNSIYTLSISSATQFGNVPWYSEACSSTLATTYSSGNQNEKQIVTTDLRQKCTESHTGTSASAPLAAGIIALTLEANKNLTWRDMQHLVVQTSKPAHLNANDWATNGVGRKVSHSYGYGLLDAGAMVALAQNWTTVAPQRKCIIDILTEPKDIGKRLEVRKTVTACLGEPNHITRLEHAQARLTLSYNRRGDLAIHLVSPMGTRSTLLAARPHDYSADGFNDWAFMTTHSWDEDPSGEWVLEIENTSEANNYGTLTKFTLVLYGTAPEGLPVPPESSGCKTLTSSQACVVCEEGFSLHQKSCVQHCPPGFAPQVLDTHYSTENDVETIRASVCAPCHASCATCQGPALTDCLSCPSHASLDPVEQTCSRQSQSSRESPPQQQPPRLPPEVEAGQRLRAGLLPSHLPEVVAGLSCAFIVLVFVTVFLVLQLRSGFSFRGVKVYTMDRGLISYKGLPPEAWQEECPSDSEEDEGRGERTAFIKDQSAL

Compared with `CCc1ccccc1NC(=O)c1cnn(-c2ccc(F)cc2)c1C1CCNCC1`, `CCOc1ccc(NC(=O)c2c(NC(=O)Cc3ccccc3)sc3c2CCC(C)C3)cc1` (stereo not drawn) is lower in “activity change, negative = inhibition” value: 11.2% for the first, 1.84% for the second.

First: CCOc1ccc(N(Cc2ccccc2)C(=O)c2nc(S(C)(=O)=O)ncc2Cl)cc1
Second: CCOc1ccc(NC(=O)c2c(NC(=O)Cc3ccccc3)sc3c2CCCCC3)cc1
The “activity change, negative = inhibition” value of the first is lower: -11.6% for the first, -2.03% for the second.

Compared with `C=CC(=O)c1ccc2ccccc2c1`, `O=C(O)c1cccc(-n2[nH]c(-c3ccccc3)cc2=O)c1` is lower in “activity change, negative = inhibition” value: -7.94% for the first, -8.51% for the second.

Going from `C[C@@H]1O[C@@H](O[C@@H]2[C@@H](O)[C@H](OCCc3ccc(O)c(O)c3)O[C@H](CO[C@@H]3O[C@H](CO)[C@@H](O)[C@H](O)[C@H]3O)[C@H]2OC(=O)/C=C/c2ccc(O)c(O)c2)[C@H](O)[C@H](O)[C@H]1O` to `C=Cc1c(C)c2cc3nc(cc4[nH]c(cc5nc(cc1[nH]2)C(C)=C5CCC(=O)O)c(CCC(=O)OC)c4C)[C@@]1(C)C3=CC=C(C(=O)OC)[C@H]1C(=O)OC`, the “activity change, negative = inhibition” value rises from -11.8% to -5.53%.

Going from `Cc1c(S(=O)(=O)O)oc2c1C(=O)C(=O)c1c-2ccc2c1CCCC2(C)C` to `CC1=C(/C=C/C(C)=C/C=C/C(C)=C/C=C/C=C(C)/C=C/C=C(C)/C=C/C2=C(C)CCCC2(C)C)C(C)(C)CCC1`, the “activity change, negative = inhibition” value rises from -9.26% to -4.84%.

Compared with `Oc1ccc(OC2CCCCO2)cc1` (stereo not drawn), `CO[C@]1(NC(=O)CSC(F)F)C(=O)N2C(C(=O)O)=C(CSc3nnnn3CCO)CO[C@H]21` is lower in “activity change, negative = inhibition” value: -5.57% for the first, -6.32% for the second.

In the case of `N#CSc1cc(SC#N)c(N)nc1N`, the “activity change, negative = inhibition” value is reported as -9.14%.

Going from `C[C@@H]1[C@H](O)[C@@H]2OC(=O)C3=C2[C@H](CCC3)[C@@]12C[C@@H](c1ccoc1)OC2=O` to `C[C@@H]1C[C@@H](O)[C@@]23CO[C@]2(CO)C[C@@H](O)CC3[C@@]12CC(c1ccoc1)OC2=O` (stereo partly drawn), the “activity change, negative = inhibition” value rises from -7.71% [at 33.5 µM] to -1.18% [at 33.5 µM].

With `CC(=O)N[C@@H](C(=O)O[C@H]1CCC(C)(C)[C@@H]2CCC3=C(COC3=O)[C@@]12C)C(C)C` the “activity change, negative = inhibition” value was 10.1% [at 33.5 µM].

For `COC([CH2][Hg])CNC(=O)c1ccccc1OCC(=O)O` (stereo not drawn), the Potency was 2060 nM (active).

`CCC(C)C(=O)OC1C(C)C2(O)C(C=C(CO)CC3(O)C(=O)C(C)=CC32)C2C(C)(C)C12OC(=O)C(C)C` (stereo not drawn) was tested, and the “activity change, negative = inhibition” value was 3.07% [at 17.3 µM].
